Test results as given in ChEMBL document CHEMBL4513216, “Probing the Open Global Health Chemical Diversity Library for Multistage-Active Starting Points for Next-Generation Antimalarials” (ACS Infect Dis, 2020).
The whole screen tested about 69,000 compounds, of which about 8,600 (12%) showed an effect of 50% or more. For the sample, strong results were picked, then their nearest neighbours and some compounds at random.

These molecules were tested on Plasmodium berghei (assay: Screen against P. berghei liver stage (PbLuc), transformed with Luciferase, at 10uM). Conditions: tested at 10 uM.
Format: functional, HepG2
O=C(c1ccc(N2CCOCC2)cc1)N1CCCC(n2ccnc2)C1 (centres undefined) showed an INHIBITION of 41.415%. With COC(C)(CNS(=O)(=O)c1cnn(C)c1)c1ccccc1F (centres undefined) the INHIBITION was -19.1%. In the case of CCOC(=O)CN(C)Cc1cnc(C)s1, the INHIBITION was 8.38%. For Cc1ccc(CN2CCc3nnc(CN4CCCC4=O)n3CC2)s1, the INHIBITION was 37.1%. Work on CC(c1ccco1)N(C(=O)c1cc2c([nH]c1=O)CCCC2=O)C1CC1 (centres undefined) yielded an INHIBITION of -65.3%. In the case of Cc1nc(CN2CCN(C(=O)CCc3nc(C(C)(C)C)no3)CC2)cs1, the INHIBITION was 30.8%. With Cc1nc(C)c(C)c(NCCSCc2[nH]cnc2C)n1 the INHIBITION was -8.47%. Cc1ncn(CCNC(=O)Nc2ccc(F)c(Cl)c2)c(=O)c1C gave an INHIBITION of 20.9%. Work on FC(F)Oc1ccc(CN2CCOC3(CCOCC3)C2)cc1Cl yielded an INHIBITION of 38%. Molecule CC(C)(CN1CCCC1)CN1CCC(Cn2cc(C3CC3)nn2)CC1 has an INHIBITION of 41.2%. Work on c1cnc(N2CCOCC3(CCCN(CC4CC4)C3)C2)cn1 (centres undefined) yielded an INHIBITION of 26.8%. For COC(=O)c1ccccc1NS(=O)(=O)c1c(C)nn(C)c1C, the INHIBITION was -7.93%. Work on CN1CCCCC1c1ncc2c(n1)CCN(CCCc1ccccc1)C2 (centres undefined) yielded an INHIBITION of 26.8%. Work on Cc1cncc(C2CCN(Cc3cccn3C)CC2)n1 yielded an INHIBITION of 41.2%. C=C(C)CNCC1(O)CCCN(Cc2ccc(F)c(F)c2)C1=O (centres undefined) was tested, and the INHIBITION was 41.7%. For CC(C)c1ncc2c(n1)CN(Cc1noc(-c3ccccc3)n1)CC2, the INHIBITION was 45.7%. CC/C=C(\C)CN1CCC(CNC(=O)c2ccc(=O)[nH]c2)CC1 showed an INHIBITION of -24.7%. Work on Cc1cnn(CC2CCCCN2Cc2c(C)noc2C)c1 (centres undefined) yielded an INHIBITION of 26.09%. Molecule Cc1ccsc1-c1nccn1C1CC(=O)N(C(C)C)C1 (centres undefined) has an INHIBITION of 35.8%. N#CCCN(Cc1cccnc1)C(=O)c1cc(Cl)c[nH]1 gave an INHIBITION of 30.3%. In the case of CN(C)C(=O)Cc1nc(CN2CCCC2Cn2cccn2)cs1 (centres undefined), the INHIBITION was 47.9%. Molecule O=C(NCCCN1CCOCC1)c1ccn(COc2ccccc2)n1 has an INHIBITION of -8.07%. In the case of Cc1nc(CN2CCC(N(C)Cc3nnc(C4CC4)n3C)C2)cs1 (centres undefined), the INHIBITION was 7.12%. With CN1CC(Oc2ccc(Cl)cc2)=NC(SCC(=O)c2ccccc2)=N1 the INHIBITION was 12.9%. CN(CCC(F)(F)F)C(=O)C1CSCN1C(=O)C(C)(C)C (centres undefined) gave an INHIBITION of 31.2%. CN(CCc1cccs1)CCc1nccs1 was tested, and the INHIBITION was 5.11%. C=c1ncsc1=C1NN=C(C2CCCN2C(=O)CCn2cccn2)O1 (centres undefined) was tested, and the INHIBITION was 16.575%. CC(C)N1CCC(C(=O)NC[C@H]2CCc3ccccc3O2)CC1 was tested, and the INHIBITION was 61.5%. c1ccc(-c2nnc(CN3CCOC(Cn4cccn4)C3)o2)cc1 (centres undefined) was tested, and the INHIBITION was 0.914%. For COc1nc(C)ccc1CNC(=O)NC(c1ncc(C)s1)C1CC1 (centres undefined), the INHIBITION was -21.1%. In the case of O=C(Cc1ccc2c(c1)OCCO2)NCc1ccc(-n2cncn2)nc1, the INHIBITION was 19.2%. Work on CCn1c(CC2CCN(C(=O)C3CCOC3)CC2)nn(C)c1=O (centres undefined) yielded an INHIBITION of 56.1%. In the case of CC(C)CCN1CCN(C(=O)c2c[nH]c(=O)[nH]2)CC1, the INHIBITION was -16.8%. For Cc1ccc(CNCC2CCN(CC(O)c3ccccc3)CC2)o1 (centres undefined), the INHIBITION was -23.8%. With O=C(c1ccc2[nH]ccc2c1)N1Cc2nc(CN3CCCCC3)oc2C1 the INHIBITION was 50.7%. With Fc1ccccc1CN1CCCN(c2ncnc3[nH]ccc23)CC1 the INHIBITION was 26.9%. Work on Cc1cc(CN(C)C2CCN(c3cccc(-c4cscn4)c3)CC2)on1 yielded an INHIBITION of 44.8%. CCCC(=O)N(CCCN1CCOCC1)c1nc2c(C)ccc(Cl)c2s1 gave an INHIBITION of 42.7%. With O=C(NS(=O)(=O)c1ccccc1Cl)c1cccc2c1OCCO2 the INHIBITION was 49%. CN1CCC(c2nnc3n2CCN(S(=O)(=O)c2ccccc2)C3)CC1 gave an INHIBITION of 40.45%. CN(C)[C@H]1CCN(c2nc(C(C)(C)C)nc3c2cnn3C)C1 was tested, and the INHIBITION was 9.35%. Molecule NC(=O)c1ccc(N2CCCCC2)c(NC(=O)c2ccc(F)cc2Cl)c1 has an INHIBITION of 73.2%. CC(C)C[C@@H](C(N)=O)n1cc(-c2cncnc2)nn1 was tested, and the INHIBITION was 12.8%. In the case of Cc1cc(NC(=O)CO)nn1-c1ccc(Cl)cc1Cl, the INHIBITION was 19.8%. CCS(=O)(=O)NC(CCSC)C(=O)Nc1ccc(C)cc1C (centres undefined) was tested, and the INHIBITION was 31.2%. Work on COCCNC(=O)CNC(=O)c1nc(Cc2c(Cl)cccc2Cl)no1 yielded an INHIBITION of 9%. Cc1nc(C2CCCN2CC(=O)N(C)Cc2ccsc2)no1 (centres undefined) gave an INHIBITION of 13.3%. Molecule CCc1ccc(O)c(C(=O)N2CCN(CC(=O)N(C)C)CC2)c1 has an INHIBITION of 47.7%. Work on CCc1[nH]c2ccc(CNC(=O)c3cnc(N)nc3C)cc2c1C yielded an INHIBITION of 36.5%. For Cn1c(C(N)=O)cc2c1CN(C(=O)C1CCCN(C3CCCC3)C1)CC2 (centres undefined), the INHIBITION was 15.5%. In the case of Cn1cccc1C(=O)N1CCn2cc(CNC(=O)CC3CC3)nc2C1, the INHIBITION was 9.67%. With CN(C)c1cc(C(F)(F)F)nc(N2CCCC2c2ccccn2)n1 (centres undefined) the INHIBITION was -84.3%. With NC(=O)c1cccc(C(=O)N2CCCC(n3ccnc3)C2)c1 (centres undefined) the INHIBITION was -31.5%. In the case of CC(=O)NCC(=O)N1C[C@@H]2CC[C@H](Oc3ccccc3Cl)[C@@H]2C1, the INHIBITION was 30.8%. COCCN(Cc1ccc(C)cc1)Cc1c[nH]cn1 gave an INHIBITION of 63.8%. In the case of CC(=O)N1N=C(Cc2ccccc2)OC1C(=O)NCC(C)C (centres undefined), the INHIBITION was -21.1%. In the case of COc1ccc(CC(=O)N2CCN(c3nccn3C)CC2)cc1, the INHIBITION was 40%. In the case of CCN(C(=O)C1Cc2cc(Cl)ccc2O1)C1CC1 (centres undefined), the INHIBITION was 38.3%. CCN(Cc1noc(CC(C)C)n1)Cc1ccccc1Cl gave an INHIBITION of 50.8%. With O=C1c2cccnc2OC(CN2CCOCC2)CN1CC1CC1 (centres undefined) the INHIBITION was 24.5%. Work on CC(=O)N1CCC12CCN(Cc1ccco1)CC2 yielded an INHIBITION of 9.97%. Molecule Cc1cnc2c(c1NCc1ccc(F)cc1)c(=O)n(C)c(=O)n2C has an INHIBITION of 51.2%. For Cc1cc(C)n(CC2CN(CC(=O)N3CCC3)CCO2)n1 (centres undefined), the INHIBITION was 8.64%. In the case of Cc1ccccc1N1CCN(C(=O)c2cnc(C3CC3)nc2)C(C)C1 (centres undefined), the INHIBITION was 43%. O=C(c1cnc(C2CC2)nc1)N1CCCC(c2nccs2)C1 (centres undefined) gave an INHIBITION of 52%. Work on CN(Cc1cnn(C)c1)CC(O)c1ccc2c(c1)OCCCO2 (centres undefined) yielded an INHIBITION of 18.8%. Molecule Cc1cc(C2CCCCCN2Cc2cn(C)nc2C)no1 (centres undefined) has an INHIBITION of 6.32%. COc1ccccc1N1CCC(CNCc2ccc(C#N)cc2)C1 (centres undefined) showed an INHIBITION of 40.9%. CN(C)C(=O)CN1C(=O)CO[C@@H]2CN(c3ccccn3)C[C@H]21 gave an INHIBITION of 21.7%. With Nc1ccc(CC2COc3ccccc3C2)cn1 (centres undefined) the INHIBITION was 56.3%. CCOc1ccc(C(=O)Nc2ccn(CC)n2)cc1 was tested, and the INHIBITION was -125%. For CC(NC(=O)COc1ccccc1Cl)c1nnc2n1CCC2 (centres undefined), the INHIBITION was -40.7%. In the case of O=C(C1CC1)N1CCCCCC1C1CCN(c2ncccn2)CC1 (centres undefined), the INHIBITION was 22.3%. In the case of COc1ccc(-c2cc(CN)nc3ccnn23)cc1, the INHIBITION was 35.2%. With COCCN1CCN(Cc2csc(-c3cnn(C)c3)n2)CC1 the INHIBITION was 7.75%. Molecule NC(=O)C1=NC2=NS(=O)(=O)c3ccccc3N2N1Cc1ccc(Cl)cc1 has an INHIBITION of 59.7%. Molecule Cc1ccc(NCCCNC(=O)C2CC3(CCNCC3)CN2C)nc1 (centres undefined) has an INHIBITION of 37.1%. In the case of C1CCC(CN2Cc3nnn(CC4CC4)c3C(COCC3CC3)C2)C1 (centres undefined), the INHIBITION was 63.3%. Molecule Cc1ccccc1-n1cc(CN(C)C(=O)CC2C(=O)NCCN2C)cn1 (centres undefined) has an INHIBITION of 42.3%. CN1C(=O)CC(c2cnn(C)c2)C12CCN(C(=O)c1ccnnc1)CC2 (centres undefined) gave an INHIBITION of 57.9%. With Cc1csc(CNc2cccc(OCCN3CCCC3)c2)n1 the INHIBITION was 28%. For CN(CCCO)C(=O)c1ccc2c(c1)nc(N1CC[C@H](O)C1)n2C, the INHIBITION was -17.7%. Cc1nc(NC(=O)C(C)N(C)Cc2cccc(C#N)c2)sc1C (centres undefined) gave an INHIBITION of -24.7%. In the case of COc1cccc(OCC2CCCN(C(=O)CCn3ccnc3)C2)c1 (centres undefined), the INHIBITION was 82.2%. Cc1cccc(CN2CC3(CCN(Cc4ccco4)CC3)OCC2=O)n1 gave an INHIBITION of -16.2%. Cc1ncc(CN2CCC3(CCCN(CC4CCC4)C3)C2)cn1 (centres undefined) was tested, and the INHIBITION was 53.5%. For N#Cc1c(F)cccc1N1CCC(C(=O)Nc2nccs2)CC1, the INHIBITION was 17.5%. Work on CS(=O)(=O)NC1CCCN(C(=O)Nc2cccnc2N2CCCC2)C1 (centres undefined) yielded an INHIBITION of 21.1%. CC(CN1CCC2(CC1)N=C(c1cccnc1)NC2=O)c1ccccc1 (centres undefined) was tested, and the INHIBITION was 70.1%. With CCOC(=O)C1CCN(Cc2csc(-c3ccc(C)o3)n2)CC1 the INHIBITION was 0.914%. FC(F)(F)Cn1cc(NCc2cscn2)cn1 was tested, and the INHIBITION was 62%. In the case of O=C1CCC2(CCNCC2)CN1Cc1nncn1CCc1ccccc1, the INHIBITION was 0.348%. With Cc1cc(NCc2noc(C(C)C)n2)nc(-c2ccccc2)n1 the INHIBITION was 14.4%. In the case of CCC(CO)N(C/C(C)=C/c1ccco1)Cc1ccccn1 (centres undefined), the INHIBITION was 8.64%. Work on Nc1nc2c(c3c1C(=O)NC3=O)CCCC2 yielded an INHIBITION of 70.7%. For Cc1nc(C(C)(C)C)sc1C(=O)NCCn1ccnc1, the INHIBITION was 30.9%. Cc1n[nH]cc1CNCC(O)c1ccc(F)c(F)c1 (centres undefined) gave an INHIBITION of 1.24%. O=c1[nH]c2nc(N3CCCC3)ncc2c(=O)n1-c1cccc(F)c1 showed an INHIBITION of 2.69%. Cc1ccc(S(=O)(=O)NCCNC(=O)c2cncnc2C)cc1 gave an INHIBITION of 78.1%. For CCN1CCCC(C)(C(=O)NCc2nnnn2-c2ccccc2)C1 (centres undefined), the INHIBITION was -1.7%. Molecule CS(=O)(=O)NCCCN1CCCC1c1ccsc1 (centres undefined) has an INHIBITION of -5.25%. CSc1ccc(-c2nc(CN3C[C@@H](C)NC[C@@H]3C)c(C)o2)cc1 gave an INHIBITION of 24%. With CNc1cnc(CC2COCCN(Cc3ccccc3)C2)cn1 (centres undefined) the INHIBITION was 9.05%. CCN(CC1CCOC1)C(=O)c1ccn(-c2ccc(OC)cc2)n1 (centres undefined) gave an INHIBITION of -2.48%. Work on Cc1cn(-c2ccccc2)nc1NS(=O)(=O)c1cccc(C(=O)O)c1 yielded an INHIBITION of 40.9%. Cc1ccsc1C1CC(=O)Nc2c1cnn2C(C)C (centres undefined) showed an INHIBITION of 11.9%. Molecule Cc1ccc(NC(=O)N2CC(C(=O)NC(C)C)C3(CCOCC3)C2)cc1 (centres undefined) has an INHIBITION of 80%. Cc1ccc(CN2CCN(c3ccc(F)cn3)CC2=O)cc1C showed an INHIBITION of 11.2%. CC(C)Cc1ccc(S(=O)(=O)Nc2ccc(=O)n(C)c2)cc1 gave an INHIBITION of 88.5%.
